Calls of active or inactive are those of the source.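 The calls were made as follows: active = potency for halving colony growth of 5 µM or lower; inconclusive = potency above 5 µM but below 10 µM; inactive = potency of 10 µM or higher.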

A short description of the experiment: qHTS for Inhibitors of Ubiquitin-specific Protease USP2a Using CHOP2 as the Reporter: Clonogenic Assay. The note with it: clonogenic colony formation, crystal violet, 10 days. The source says: Homeostasis of cellular proteins is maintained through a combination of synthesis and degradation. The pathway that accounts for the majority of protein degradation is the ubiquitin-proteasomal pathway. Ubiquitin (Ub) is highly conserved in all cells and the generation of a multi-Ub chain typically targets proteins for degradation by the proteasome. However, ubiquitination is highly reversible and dynamic. Deubiquitination, the reverse process, is catalyzed through the action of enzymes referred to as isopeptidases or deubiquitinating enzymes (DUBs). This group of enzymes is collectively responsible for maintaining adequate pools of free ubiquitin and regulating the ubiquitination status of cellular proteins. […] To further visualize and quantitate the effect of compounds on cell proliferation, a colony forming or clonogenic assay was performed in 6-well plates using HCT116 cells. […] The colonies were visualized on the Typhoon imager (GE) using Cy5 detection, and quantitated with the associated software. […]
2 mL 300 cells/well were dispensed into a 6-well plate in DMEM with 10% FBS and 1% Pen-Strep and then incubated for 48 hours at 37 deg C, 5% CO2. […] The plate is dried overnight and then read on a GE Typhoon FLA 9500 in end-point mode (Ex 635, Em Long-Pass Red Filter)
(In general: qHTS replaces the single test concentration by a dilution series.)
Turning to `Cc1ccc(S(=O)(=O)Nc2cc(C(F)(F)F)ccc2C(=O)Nc2nc(-c3ccccc3)cs2)cc1`, the Potency was 3.6 µM (active).

Source of the values: PubChem BioAssay AID652254 (National Center for Advancing Translational Sciences (NCATS), 2013).
